# Shown are actives, neighbours in structure and some others; about 7.5% of the full set was active somewhere.
# KinaseGlo FLuc = blocks Kinase-Glo luciferase, a counter-screen artifact | Kinase-Glo luciferase, ATP luminescence, 8 min | Potency, µM (top dose mostly 38.3 µM), for inactives: at the highest dose activity change, negative = inhibition, usual class: inhibitors | hit rate 0.28% among 200,000; note: % is set by controls: 0 for no effect and ±100 for the full control effect; nearly all actives have a fitted effect of over 60% in size
#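 Kinase-Glo luciferase light output from ATP and luciferin was measured with 10 uM ATP, within the enzyme's linear range. Buffer: 50 mM imidazole pH 7.2, 50 mM KCl, 7 mM MgCl2, 0.01% Tween 20, 0.05% BSA; luminescence read after 8 min at ambient temperature.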
# SMN2 splice enh = enhancers of SMN2 splice variant expression; hit rate 2.8% among 210,000; HEK293 SMN2-luciferase splicing reporter, luminescence, 30-36 h; Potency, µM (series often up to 46.1 µM), for the others: at the highest dose activity change, positive = activation, usual class: activators; note: % of control where 0% means no effect; nearly all actives have a fitted effect of over 55% in size
#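 HEK293 cells carry an SMN2 […]–luciferase reporter in which exon 7 inclusion puts luciferase in frame. Cells were plated 10-12 h before compound addition, then incubated 30-36 h at 37C. ONE-Glo luminescence was read; sodium butyrate at 4.5 mM final served as control.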
# ELG1 genotox = induces genotoxicity in HEK293T cells with luciferase-tagged ELG1; Potency, µM (doses to about 46 µM), inactives show at the top dose activity change, positive = activation, usual class: activators; hit rate 1.3% among 330,000; HEK293T ELG1-luciferase reporter, luminescence, 16 h; AID 504466; note: % of control where 0% means no effect; nearly all actives have a fitted effect of over 60% in size
#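 HEK293T cells expressing luciferase-tagged ELG1 were treated with compound or DMSO for 16 hr at 37°C. Luciferase activity was then read after 30 min with ONE-Glo at room temperature; rising signal flags genetic stress.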
# FLuc counter = inhibits or activates purified firefly luciferase, miR-21 counter-screen | P08659 | purified FLuc, Km substrates, luminescence inhibition | Potency, µM (highest dose often 57.5 µM), without a hit: top-dose activity change, negative = inhibition, usual class: inhibitors | hit rate 6.9% among 360,000;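 note: plate controls were vehicle for no effect and reference inhibitor for full effect; nearly all actives have a fitted effect of over 55% in size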
# Target sequence (P08659 whole entry, looked up): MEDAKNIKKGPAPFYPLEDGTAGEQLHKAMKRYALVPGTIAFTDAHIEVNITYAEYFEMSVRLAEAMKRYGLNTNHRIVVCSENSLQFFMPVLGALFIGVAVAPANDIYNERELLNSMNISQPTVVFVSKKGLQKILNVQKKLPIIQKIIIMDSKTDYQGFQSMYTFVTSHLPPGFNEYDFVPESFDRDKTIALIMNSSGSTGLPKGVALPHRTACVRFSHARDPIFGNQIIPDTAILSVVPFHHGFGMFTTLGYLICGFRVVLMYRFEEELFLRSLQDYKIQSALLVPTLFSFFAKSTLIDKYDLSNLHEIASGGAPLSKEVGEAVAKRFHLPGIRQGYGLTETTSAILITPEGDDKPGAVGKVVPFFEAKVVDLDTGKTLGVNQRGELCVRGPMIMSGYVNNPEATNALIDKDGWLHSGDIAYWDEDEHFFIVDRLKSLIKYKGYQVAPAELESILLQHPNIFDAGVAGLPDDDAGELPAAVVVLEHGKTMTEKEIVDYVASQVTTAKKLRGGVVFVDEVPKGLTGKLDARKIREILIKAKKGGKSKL
#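 Purified P. pyralis luciferase (10nM final) with 10uM D-luciferin and 10uM ATP (Km levels) in 50mM Tris acetate pH 7.5, 10mM Mg acetate, 0.01% Tween-20, 0.05% BSA; qHTS 6-point titration, ~60 µM downward; luminescence read.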
# NPC1 prom act = NPC1 promoter activation; Huh7 NPC1 promoter luciferase reporter, 24 h; Potency, µM (top dose mostly 9.22 µM), without a hit: at the top dose activation, actives largely listed as activators; hit rate 2.4% among 320,000; AID 485313; note: % of control where 0% means no effect; nearly all actives have a fitted effect of over 60% in size
#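 Huh7 reporter cells (NPC1 promoter driving luciferase) are dosed with compound for 24 h at 37 °C, 5% CO2; luciferase detection reagent is then added and luminescence measured after 10 min at ambient temperature.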
# Rab9 prom act = activates the Rab9 promoter; Huh7 Rab9 promoter-luciferase reporter, luminescence, 24 h; Potency, µM (top dose mostly 9.22 µM), for the others: top-dose activation, negative = inhibition, hits mostly activators; hit rate 2.8% among 320,000; AID 485297; note: % of control where 0% means no effect; nearly all actives have a fitted effect of over 60% in size
#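 Cells were plated at 1500 per well in reduced-serum medium with 10% FBS and left 2 h. Compound in DMSO was then added for 24 h at 37 °C. Reporter signal was read by luminescence after 10 min with luciferase detection reagent.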
# * marks the source's active call; other numbers are inactive results; ? = inconclusive; / = no result shown; [ ] = dose if it differs, or a comment. Calls come from the whole dose curve; as a rule, active = well fitted curve in the direction sought with a large enough effect; inconclusive = small, poorly fitted or top-dose-only effect, or another doubt; inactive = no such curve, though single readings can be large; an effect the other way counts as inactive or inconclusive. Potency is the fitted concentration of half-maximal effect.
SMILES,KinaseGlo FLuc,SMN2 splice enh,ELG1 genotox,FLuc counter,NPC1 prom act,Rab9 prom act
Cc1ccc(C(=O)N2CCc3cc(CNS(=O)(=O)c4cccs4)ccc32)cc1,/,/,/,1.6%,/,/
O=C(NCCc1cccs1)c1ccc(Cl)cc1,/,/,?,1.2µM*,0.355µM*,0.316µM*
COC(=O)[C@H](Cc1ccccc1)NC(=O)NCc1ccc(C)cc1,/,/,0.5%,21.3µM*,3.9%,-6.8%
CC1=CC(=C2C(=O)c3ccccc3C2=O)C=C(C)O1,-9.4%,9.1%,19.7%,?,?,?
Cc1ccccc1C(=O)Nc1nnc(-c2ccco2)s1,-9.6%,2µM*,1.46µM*,1.51µM*,0.562µM*,0.316µM*
Cc1cc(C)n2nc(C(=O)OCC(=O)c3cc(C)n(CC4CCCO4)c3C)nc2n1 (stereo not drawn),6.4%,6.3%,-0.7%,-17.5%,1.2%,-3.7%
Cc1ncc(CO)c(CO)c1O,2.5%[17.1 µM],6.1%[20.6 µM],1.8%,5.3%,-3.0%,-5.1%
O=C(N=Nc1c(O)[nH]c2ccccc12)c1cc(-c2ccc(F)cc2)n[nH]1,0.7%,18.9%,-3.4%,-0.2%,-2.5%,-5.0%
CCOc1ccccc1CNC(=O)C1CCN(S(=O)(=O)c2cccc3nonc23)CC1,/,/,/,-1.2%,/,/
Cc1cccc(NC(=O)Nc2ccc(S(=O)(=O)Nc3onc(C)c3C)cc2)c1,/,/,2.9%,16.9µM*,22.5%,?
O=c1c2c(nc3cc(-c4ccc(Cl)cc4)[nH]n13)CCS2,-7.4%,12.6µM*,?,2.13µM*,3.55µM*,?
Oc1ccc(-c2nc(-c3ccc(F)cc3)c(-c3ccncc3)[nH]2)cc1,-3.0%,-18.9%,-7.6%,-8.1%,-16.3%[46.1 µM],-12.4%[46.1 µM]
CC(C)OC(=O)CSc1nc2ccccc2s1,-6.4%,-20.4%,?,23.9µM*,1.2%,-0.7%
Cc1ccc(C(O)c2nc3ccccc3n2C(C)C)cc1 (stereo not drawn),4.6%,-7.2%,-1.1%,-3.1%,-2.2%,-2.9%
CN1c2ccccc2C(=O)/C(=C\Nc2ccc(F)cc2)S1(=O)=O,/,/,-2.0%,12µM*,-5.9%,-0.9%
O=C(O)c1ccc(/C=N/NC(=O)c2cc(-c3cccs3)nc3ccccc23)cc1,0.2%,4.0%,9.1%,6.01µM*,1.9%,9.3%
Cc1cccc(C(=O)Nc2cc(-c3ccccc3F)nn2-c2ccccc2)c1,/,/,/,-3.9%,/,/
CCOc1ccccc1CNC(=O)c1ccc(Cn2c(SCc3ccccc3)nc3cccnc32)cc1,/,-5.7%,/,2.69µM*,/,/
Cc1cc(C)c(C(=O)/C=C/c2ccc3c(c2)OCO3)c(=O)[nH]1,-0.5%,/,-4.9%,-4.8%,-1.8%,-6.8%
COc1ccc(NC(=O)CSc2c3c(nc4ccc(Cl)cc24)CCCC3)cc1Cl,/,-3.9%,/,-2.6%,/,/
Cc1ccsc1C(=O)Nc1ccc2c(c1)OCCO2,10µM*,2.24µM*,2.06µM*,1.9µM*,1.26µM*,0.631µM*
CC/C(=C(/c1ccccc1)c1ccc(OCCN(C)C)cc1)c1ccccc1,2.0%[39.9 µM],/,/,/,/,/
O=C(Cn1c(SCC(=O)N2CCc3ccccc3C2)nc2ccccc21)NC1CCCC1,-1.9%,11.2µM*,-1.0%,5.4%,3.0%,5.1%
COC(=O)CSc1nc2ccc(N)cc2s1,-3.2%,1.2%,-1.6%,26.9µM*,-0.2%,-1.5%
O=C(O)/C=C\C=C/c1ccc2c(c1)OCO2,-2.3%[7.66 µM],-7.0%[9.22 µM],/,/,/,/
SMILES,KinaseGlo FLuc,SMN2 splice enh,ELG1 genotox,FLuc counter,NPC1 prom act,Rab9 prom act
C/C(=N/NC(=O)c1ccccn1)c1ccncc1,/,/,?,16.9µM*,3.55µM*,?
Cc1csc2c(N3CCC(C(=O)O)CC3)ncnc12,/,/,8.3%,16.9µM*,1.9%,17.8%
CC1=NN(c2ccccc2)C(=O)/C1=C/c1c(O)n(-c2ccc(F)cc2)[nH]c1=O,-1.1%,-3.2%[1.84 µM],?,0.601µM*,24.7%,19.3%
Cc1ccn2cc(-c3ccc(Br)cc3)nc2c1,/,/,?,0.151µM*,2.82µM*,0.562µM*
COc1ccc2cc(C(=O)N/N=C/c3sc4ccccc4c3O)ccc2c1,-5.1%,-105.5%,?,13.5µM*,-3.1%,-13.7%
CN(Cc1ccccc1)C(C(=O)NC1CCCCC1)c1ccc(Cl)cc1 (stereo not drawn),/,-5.9%,/,-5.5%,/,/
CCCN1C(=O)C(=O)c2cc(C)ccc21,/,/,18.0%,/,/,/
CCCCNc1nc(C)nc2c1nc(-c1ccccc1)n2CCN1CCCC1,-0.5%,-7.5%,/,/,/,/
O=C(NCCCN1CCOCC1)c1cc(-c2cccs2)on1,-1.2%,-10.9%,?,-9.3%,28.4%,?
O=C(N/N=C/c1c(F)c(F)c(F)c(F)c1F)c1cc(-c2ccccc2)nc2ccccc12,/,/,-2.6%,-2.8%,0.9%,12.3%
CCc1ccc(-c2nc(CSCC(=O)NC3CC3)c(C)o2)cc1,/,/,1.9%,19µM*,-14.5%,-29.3%
CC1CCCN(C(=O)CCc2nnc(-c3ccc4c(c3)OCO4)o2)C1 (stereo not drawn),/,/,?,?,?,28.4%
CS(=O)(=O)c1ccc2nc(NC(=O)Oc3ccccc3)sc2c1,-6.2%,9.1%,3.6%,?,2.2%,-3.9%
c1cncc(-c2noc(-c3ccc4ccccc4c3)n2)c1,/,/,2.06µM*,1.2µM*,0.316µM*,0.282µM*
COc1ccc2c(c1)c(=O)c(S(=O)(=O)c1ccc(Cl)cc1)cn2Cc1cc(C)ccc1C,/,-5.1%,/,0.6%,/,/
O=C(Nc1ccc(OCc2cc(=O)n3c4c(sc3n2)CCCC4)cc1)c1cccc(F)c1,/,-6.7%,/,-0.9%,/,/
CCOc1ccc2nc(NC(=O)C3CCCO3)sc2c1 (stereo not drawn),-1.7%,/,2.0%,-1.4%,-6.1%,-7.3%
COc1ccc2c(c1)c1c(c(=O)n(-c3cccc(C)c3)c(=O)n1CC(=O)NCCC1=CCCCC1)n2C,/,9.2%,/,-1.0%,/,/
O=C(NCCc1cccs1)c1ccc(CS(=O)Cc2ccc(Cl)cc2)o1 (stereo not drawn),/,/,1.5%,-0.7%,-1.1%,0.9%
O=C(/C=C/c1ccc2c(c1)OCO2)c1ccc(F)cc1,-12.7%,2.4%,8.5%,4.26µM*,0.5%,3.8%
COc1ccc(NC(=S)Nc2cnc3ccccc3c2)c(OC)c1,3.2%,-0.2%,-0.3%,6.01µM*,1.4%,-4.1%
COc1ccc(C2N=C(c3ccccc3)NO2)cc1OC (stereo not drawn),/,/,?,10.7µM*,20.3%,20.1%
CN(C)S(=O)(=O)c1cccc(-c2nnc(-c3ccccc3)o2)c1,-1.7%,10.5%,?,23.9µM*,?,?
Cc1ccnc(NC(=O)c2cccs2)c1,?,?,?,15.1µM*,3.55µM*,2.24µM*

# Screens deposited in PubChem BioAssay by National Center for Advancing Translational Sciences (NCATS).
